Results as given in PubChem BioAssay (NCATS).
Where “and” joins values, the source holds several entries; their conditions need not be identical. Equal entries are not always repeated. Inconclusive results are not listed. Calls of active or inactive are those of the source. Unless noted, calls follow the shape of the full dose curve.

Assays:
[1] = Cell Viability - LYMP2-016 (AID 984; active = well fitted curve in the direction sought with a large enough effect; an effect the other way counts as inactive or inconclusive;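 also: cells exposed to compound for 24 hours at 37 °C; % is scaled to controls: 0 for no effect and ±100 for the full control effect; nearly all actives have a fitted effect of over 55% in size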)
How it was run: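 Human lymphoblastoid cells (LYMP2-016), 2500/well in complete medium, preincubated 5 hr at 37 C, then compound-treated 24 hr at 37 C. Intracellular ATP read by CellTiter-Glo luminescence after 30 min at room temperature; AC50 from Hill-equation concentration-response fits.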

[2] = Cell Viability - LYMP2-018 (AID 985; active = well fitted curve in the direction sought with a large enough effect; an effect the other way counts as inactive or inconclusive;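 also: compound exposure lasted 24 hr at 37 °C; plate controls were DMSO only for no effect and tetraoctylammonium bromide at 92 µM for full effect; nearly all actives have a fitted effect of over 50% in size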)
How it was run: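 Seed 2500 lymphoblastoid cells per well, incubate 5 hr at 37 C, add compound and incubate 24 hr at 37 C, add CellTiter-Glo, wait 30 min at room temperature, then read luminescence.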

[3] = Cell Viability - LYMP2-022 (AID 987; active = well fitted curve in the direction sought with a large enough effect; an effect the other way counts as inactive or inconclusive;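 also: 0% = DMSO alone and full effect = tetraoctylammonium bromide at 92 µM; nearly all actives have a fitted effect of over 55% in size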)
How it was run: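 Cells were seeded at 2500 per well, rested 5 hr at 37 C, and treated with titrated compounds for 24 hr at 37 C. Cellular ATP was then quantified by luciferase luminescence, and AC50 values were derived from Hill-modelled concentration-response curves.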

[4] = Cell Viability - LYMP2-024 (AID 988; active = well fitted curve in the direction sought with a large enough effect; an effect the other way counts as inactive or inconclusive;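 also: plate controls were DMSO only for no effect and 92 µM tetraoctylammonium bromide for full effect; nearly all actives have a fitted effect of over 60% in size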)
How it was run: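 qHTS cytotoxicity, human lymphoblastoid line, complete medium; 24 h cpd treatment, 37 C; CellTiter-Glo ATP luminescence readout; tetraoctylammonium bromide positive control; AC50 via Hill fit.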

[5] = Cell Viability - LYMP2-026 (AID 989; active = well fitted curve in the direction sought with a large enough effect; an effect the other way counts as inactive or inconclusive;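 also: cells exposed to compound for 24 h at 37 °C; % is scaled to controls: 0 for no effect and ±100 for the full control effect; nearly all actives have a fitted effect of over 50% in size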)
How it was run: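 Cells are seeded at 2500 per well and held 5 hr at 37 C. Compounds are added in concentration series for 24 hr, then CellTiter-Glo reagent is applied and luminescence read.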

[6] = Cell Viability - LYMP1-002 - Assay at 24 hr (AID 993; active = well fitted curve in the direction sought with a large enough effect; an effect the other way counts as inactive or inconclusive; also: % is scaled to controls: 0 for no effect and ±100 for the full control effect)
How it was run: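 Acute toxicity is measured as concentration-dependent loss of cellular ATP in a human lymphoblastoid line (Coriell LYMP1-002) after 24 h treatment in complete medium. ATP is quantified by luciferase luminescence and AC50 derived by Hill modelling.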

[7] = Cell Viability - LYMP1-002 - Assay at 40 hr (AID 994; active = well fitted curve in the direction sought with a large enough effect; an effect the other way counts as inactive or inconclusive;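 also: 0% = DMSO only and full inhibition = 92 µM tetraoctylammonium bromide; nearly all actives have a fitted effect of over 60% in size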)
How it was run: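 Cells are plated at 2500 per well and rested 5 hr at 37 C. Compounds are added and incubated 40 hr at 37 C. CellTiter-Glo reagent is added for 30 min at room temperature before luminescence is read.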

[8] = qHTS Assay for Identification of Small Molecule Inducers of Hypoxia Response (AID 2120; active = well fitted curve in the direction sought with a large enough effect in the signal ratio, with a control signal flat, not every such curve was filed as active; the % refers to the signal ratio; also: 0% is about no effect)
How it was run: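 Cell-based qHTS for reporter induction: hypoxia response element controlled beta-lactamase in ME-180 cells. Compounds incubated 17 h at 37 degrees C; activity from blue/green (460/530 nm) ratio, inducers ranked by AC50.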

[9] = target: Estrogen receptor (Homo sapiens) (UniProt P03372); assay: qHTS assay for small molecule antagonists of estrogen receptor alpha signaling (AID 588513; active = well fitted curve in the direction sought with a large enough effect in the signal ratio, with a control signal flat, not every such curve was filed as active; the % refers to the signal ratio; also: % is scaled to controls: 0 for no effect and ±100 for the full control effect)
How it was run: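 ER-alpha-UAS-bla GripTite HEK 293 cells in medium with 2% charcoal/dextran-treated FBS were preincubated 4 h at 37 C, dosed with compound (1:2 titration), stimulated with 0.5nM 17-beta-estradiol for 18 h, then read by CCF4 beta-lactamase fluorescence.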

[10] = target: Estrogen receptor (Homo sapiens) (UniProt P03372); assay: qHTS assay for small molecule agonists of estrogen receptor alpha signaling (AID 588514);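 also: 0% = vehicle only and 100% = reference agonist; nearly all actives have a fitted effect of over 70% in size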
How it was run: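 Efficacy is expressed against 20 nM 17-beta-estradiol (100%) and DMSO basal (0%); EC50 from Hill equation. Assay: beta-lactamase reporter in ER-alpha-UAS-bla HEK 293 cells, 18 h compound incubation, CCF4 detection.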

[11] = target: Glucocorticoid receptor (Homo sapiens) (UniProt P04150); assay: qHTS assay for small molecule agonists of glucocorticoid receptor signaling (AID 588532; active = well fitted curve in the direction sought with a large enough effect in the signal ratio, with a control signal flat; the % refers to the signal ratio;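 also: 100% = dexamethasone at 0.1 µM and 0% = DMSO only wells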); details: HeLa MMTV-bla, beta-lactamase ratio, agonist, 18 h; stronger effect = higher value; percent of dexamethasone control, DMSO zero
How it was run: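 Quantitative HTS using CellSensor MMTV-bla HeLa cells in charcoal/dextran-treated serum; compounds tested up to 92 uM. After 18 h at 37 C, CCF4 dye reported reporter induction.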

[12] = target: Glucocorticoid receptor (Homo sapiens) (UniProt P04150); assay: qHTS assay for small molecule antagonists of glucocorticoid receptor signaling (AID 588533; active = well fitted inhibition curve with a large enough effect in the signal ratio, with a control signal flat, not every such curve was filed as active; the % refers to the signal ratio;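 also: cells stimulated with 2 nM dexamethasone as agonist; % is scaled to controls: 0 for no effect and ±100 for the full control effect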)
How it was run: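 Antagonist-mode qHTS: compound titrations added to GRE-bla HeLa cells, then dexamethasone 2 nM final; 18 h, 37 C. CCF4 FRET fluorescence normalized to dexamethasone and DMSO; IC50 from Hill fit.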

[13] = target: Peroxisome proliferator-activated receptor delta (Homo sapiens) (UniProt Q03181); assay: qHTS assay for small molecule agonists of peroxisome proliferator-activated receptor delta signaling (AID 588534);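 also: 0% = DMSO basal wells and 100% = positive control agonist at 10 µM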
How it was run: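 Agonist-mode qHTS; reporter cells, 5 hrs 37 C pre-incubation; compound titration, 18 hrs 37 C; CCF4 dye, 2 hrs RT; fluorescence read. EC50/efficacy via Hill fit.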

[14] = qHTS assay for small molecule antagonists of peroxisome proliferator-activated receptor delta signaling (AID 588535; active = well fitted inhibition curve with a large enough effect in the signal ratio, with a control signal flat, not every such curve was filed as active; the % refers to the signal ratio;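 as to max response: cells co-treated with a PPAR-delta agonist as stimulator during compound exposure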); details: HEK293T PPARd-UAS-bla, beta-lactamase FRET ratio, 18 h; 460 nm channel
How it was run: (§1)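 Titrations were run on PPAR-delta-UAS-bla HEK293T cells in charcoal/dextran-stripped serum, incubated 18 h at 37 C. CCF4 fluorescence (460/530 nm) after 2 h RT; Hill equation yields IC50 and maximal response.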

[15] = target: Peroxisome proliferator-activated receptor delta (Homo sapiens) (UniProt Q03181); assay: as above
How it was run: as §1

[16] = target: Peroxisome proliferator-activated receptor gamma (Homo sapiens) (UniProt P37231); assay: qHTS assay for small molecule agonists of peroxisome proliferator-activated receptor gamma signaling (AID 588536; active = well fitted curve in the direction sought with a large enough effect in the signal ratio, with a control signal flat, not every such curve was filed as active; the % refers to the signal ratio;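 also: 0% = DMSO basal wells and 100% = rosiglitazone at 2 µM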)
How it was run: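 Cells were plated and held 6–6.5 h at 37 C, then compounds were added as a titration series. After a further 16 h, CCF4 dye was loaded for 2 h at room temperature and emission at 460/530 nm recorded.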

[17] = target: Vitamin D3 receptor (Homo sapiens) (UniProt P11473); assay: qHTS assay for small molecule antagonists of vitamin D receptor signaling (AID 588541);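 also: receptor activated by calcitriol during compound treatment; series mostly up to about 77 µM; % is scaled to controls: 0 for no effect and ±100 for the full control effect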
How it was run: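 Antagonist-mode beta-lactamase reporter assay: HEK293T VDR-UAS-bla cells were exposed to titrated compound alongside 1-alpha,25-dihydroxyvitamin D3 at 3 nM final for 16 h. Values were normalized to the 50 nM agonist control and DMSO basal, with IC50 and efficacy from Hill equation fits.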

[18] = target: Vitamin D3 receptor (Homo sapiens) (UniProt P11473); assay: qHTS assay for small molecule agonists of vitamin D receptor signaling (AID 588543);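 also: 0% = DMSO basal and 100% = reference agonist control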
How it was run: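 GeneBLAzer VDR-UAS-bla HEK293T cells in 2% charcoal-stripped FBS medium were dosed with compound titrations for 16 h at 37 °C; CCF4 β-lactamase readout (405 nm ex, 460/530 nm em). EC50 and efficacy from Hill fits, normalized to 50 nM calcitriol (100%) and DMSO (0%).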

[19] = qHTS assay for small molecule agonists of retinoid X receptor alpha signaling (AID 588544); details: HEK293T RXRa-UAS-bla, beta-lactamase reporter, 18 h; 530 nm emission;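 as to activation: 0% = DMSO basal wells and 100% = reference agonist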
[20] = target: Retinoic acid receptor RXR-alpha (Homo sapiens) (UniProt P19793); assay: as above
[21] = target: Thyroid hormone receptor beta (Homo sapiens) (UniProt P10828); assay: qHTS assay for small molecule agonists of thyroid hormone receptor beta signaling (AID 588545)
How it was run: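 Agonist-mode beta-lactamase reporter assay, HEK 293 cells, 2% charcoal/dextran FBS; cells plated 4 hrs, compound 18 hrs at 37 C, CCF4 2 hrs RT. Normalized to 10 nM T3 (100%) and DMSO (0%); Hill fit gives EC50, efficacy.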

[22] = qHTS assay for small molecule antagonists of retinoid X receptor alpha signaling (AID 588546; active = well fitted inhibition curve with a large enough effect in the signal ratio, with a control signal flat, not every such curve was filed as active; the % refers to the signal ratio); details: HEK293T RXRa-UAS-bla, beta-lactamase ratio, antagonist mode; measured here: W530 green channel, cytotoxicity proxy
How it was run: (§2)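 Beta-lactamase reporter inhibition, read as CCF4 fluorescence ratio (ex 405, em 460/530 nm) after 2 h at RT. HEK293T UAS-bla cells, 2500/well, were stimulated with 9-cis-RA at 500 or 100 nM final alongside test compound for 18 h at 37 C.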

[23] = target: Retinoic acid receptor RXR-alpha (Homo sapiens) (UniProt P19793); assay: as above; details: HEK293T RXRa-UAS-bla, beta-lactamase ratio, antagonist mode
How it was run: as §2

[24] = target: Thyroid hormone receptor beta (Homo sapiens) (UniProt P10828); assay: qHTS assay for small molecule antagonists of thyroid hormone receptor beta signaling (AID 588547; active = well fitted inhibition curve with a large enough effect in the signal ratio, with a control signal flat, not every such curve was filed as active; the % refers to the signal ratio); details: TR-UAS-bla HEK293, beta-lactamase ratio, antagonist mode, 18 h
How it was run: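 Inhibition of T3-driven (0.4nM final) beta-lactamase reporter activity was measured over 0.59 nM to 92 uM compound after 18 h at 37 C. The cells were GripTite HEK293 TR-UAS-bla in charcoal/dextran-stripped serum, with CCF4 ratio read-out and IC50 from Hill fits.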

[25] = target: Voltage-gated inwardly rectifying potassium channel KCNH2 (Homo sapiens) (UniProt Q12809); assay: qHTS Assay for Small Molecule Inhibitors of the Human hERG Channel Activity (AID 588834; active = well fitted curve in the direction sought with a large enough effect; an effect the other way counts as inactive or inconclusive;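 also: top concentration of the series differs between compounds; % is scaled to controls: 0 for no effect and ±100 for the full control effect; lower thallium flux fluorescence means stronger hERG block; nearly all actives have a fitted effect of over 50% in size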)
How it was run: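 In hERG-transduced U2OS cells, dye-loaded for 1 hr at room temperature in dark, test compounds incubated 10 min at 37 °C before thallium stimulation. AC50 values derived by Hill modelling of concentration-response.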

Chain of Vitamin D3 receptor (Homo sapiens) (P11473 whole entry, looked up): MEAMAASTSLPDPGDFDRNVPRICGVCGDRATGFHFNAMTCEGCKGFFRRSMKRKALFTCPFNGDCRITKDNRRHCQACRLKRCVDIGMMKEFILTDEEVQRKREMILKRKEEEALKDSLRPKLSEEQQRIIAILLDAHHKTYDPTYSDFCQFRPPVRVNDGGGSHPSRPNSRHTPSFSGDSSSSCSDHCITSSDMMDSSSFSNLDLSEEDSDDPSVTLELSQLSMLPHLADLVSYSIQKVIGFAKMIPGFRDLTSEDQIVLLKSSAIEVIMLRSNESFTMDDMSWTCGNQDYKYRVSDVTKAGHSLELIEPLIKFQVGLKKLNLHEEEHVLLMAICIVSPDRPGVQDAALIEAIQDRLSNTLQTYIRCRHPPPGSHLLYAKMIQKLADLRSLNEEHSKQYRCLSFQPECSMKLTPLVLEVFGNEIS
Chain of Peroxisome proliferator-activated receptor delta (Homo sapiens) (Q03181 whole entry, looked up): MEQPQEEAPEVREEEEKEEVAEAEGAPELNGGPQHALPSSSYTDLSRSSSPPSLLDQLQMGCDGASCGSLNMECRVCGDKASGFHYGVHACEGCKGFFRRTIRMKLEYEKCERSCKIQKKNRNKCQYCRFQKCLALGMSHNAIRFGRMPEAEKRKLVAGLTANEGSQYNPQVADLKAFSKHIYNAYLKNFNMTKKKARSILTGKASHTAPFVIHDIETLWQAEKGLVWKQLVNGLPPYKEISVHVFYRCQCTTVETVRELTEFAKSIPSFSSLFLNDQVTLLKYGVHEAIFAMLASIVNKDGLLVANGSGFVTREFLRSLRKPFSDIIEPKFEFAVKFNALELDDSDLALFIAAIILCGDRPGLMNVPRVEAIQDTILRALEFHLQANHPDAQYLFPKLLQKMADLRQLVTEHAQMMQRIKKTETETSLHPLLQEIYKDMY
Chain of Estrogen receptor (Homo sapiens) (P03372 whole entry, looked up): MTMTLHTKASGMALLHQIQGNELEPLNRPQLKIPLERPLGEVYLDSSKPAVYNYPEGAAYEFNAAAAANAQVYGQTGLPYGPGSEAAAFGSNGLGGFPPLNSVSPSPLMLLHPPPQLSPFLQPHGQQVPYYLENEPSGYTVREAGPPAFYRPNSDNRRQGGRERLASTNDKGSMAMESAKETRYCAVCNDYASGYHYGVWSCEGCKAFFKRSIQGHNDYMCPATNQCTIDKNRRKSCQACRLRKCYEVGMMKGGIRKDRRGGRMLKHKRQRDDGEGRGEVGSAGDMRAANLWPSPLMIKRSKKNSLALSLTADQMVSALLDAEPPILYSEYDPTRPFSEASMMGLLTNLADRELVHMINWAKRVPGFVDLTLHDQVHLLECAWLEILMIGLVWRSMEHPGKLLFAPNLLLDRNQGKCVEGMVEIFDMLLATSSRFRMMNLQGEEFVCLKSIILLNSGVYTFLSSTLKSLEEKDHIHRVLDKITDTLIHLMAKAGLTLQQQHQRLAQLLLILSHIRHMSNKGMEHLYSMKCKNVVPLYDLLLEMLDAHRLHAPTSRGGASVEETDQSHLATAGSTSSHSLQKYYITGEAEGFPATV
Chain of Retinoic acid receptor RXR-alpha (Homo sapiens) (P19793 whole entry, looked up): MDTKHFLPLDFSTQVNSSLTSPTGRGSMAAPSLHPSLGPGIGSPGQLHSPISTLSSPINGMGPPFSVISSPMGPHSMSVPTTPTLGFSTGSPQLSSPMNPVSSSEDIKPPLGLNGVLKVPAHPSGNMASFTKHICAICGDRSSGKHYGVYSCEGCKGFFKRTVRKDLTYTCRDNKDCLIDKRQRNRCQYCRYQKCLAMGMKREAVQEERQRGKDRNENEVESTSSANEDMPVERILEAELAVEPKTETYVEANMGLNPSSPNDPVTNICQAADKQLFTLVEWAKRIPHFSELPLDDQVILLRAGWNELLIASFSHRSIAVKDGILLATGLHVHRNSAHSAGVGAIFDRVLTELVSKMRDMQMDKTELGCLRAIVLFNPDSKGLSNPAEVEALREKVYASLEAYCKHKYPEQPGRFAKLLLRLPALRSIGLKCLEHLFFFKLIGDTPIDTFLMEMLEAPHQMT
Chain of Glucocorticoid receptor (Homo sapiens) (P04150 whole entry, looked up): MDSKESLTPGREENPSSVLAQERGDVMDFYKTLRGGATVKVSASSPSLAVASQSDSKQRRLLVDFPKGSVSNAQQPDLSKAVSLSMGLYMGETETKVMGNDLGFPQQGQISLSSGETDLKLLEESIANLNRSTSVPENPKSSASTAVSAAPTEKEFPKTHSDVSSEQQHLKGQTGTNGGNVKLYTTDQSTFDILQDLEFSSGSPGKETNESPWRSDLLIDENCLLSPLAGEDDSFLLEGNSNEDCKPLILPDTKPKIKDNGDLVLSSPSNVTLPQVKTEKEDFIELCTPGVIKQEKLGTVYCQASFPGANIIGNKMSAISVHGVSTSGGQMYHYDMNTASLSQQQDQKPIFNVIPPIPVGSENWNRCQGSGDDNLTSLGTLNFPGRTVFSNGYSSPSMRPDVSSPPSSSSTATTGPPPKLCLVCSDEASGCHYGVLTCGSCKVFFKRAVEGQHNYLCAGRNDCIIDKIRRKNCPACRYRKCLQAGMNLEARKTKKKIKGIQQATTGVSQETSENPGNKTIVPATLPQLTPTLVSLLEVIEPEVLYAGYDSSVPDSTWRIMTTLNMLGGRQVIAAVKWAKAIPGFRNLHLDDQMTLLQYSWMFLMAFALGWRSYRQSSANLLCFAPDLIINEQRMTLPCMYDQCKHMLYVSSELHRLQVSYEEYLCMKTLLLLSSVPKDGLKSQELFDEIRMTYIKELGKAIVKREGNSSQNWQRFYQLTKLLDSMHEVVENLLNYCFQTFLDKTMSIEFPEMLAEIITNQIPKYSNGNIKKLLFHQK
Chain of Thyroid hormone receptor beta (Homo sapiens) (P10828 whole entry, looked up): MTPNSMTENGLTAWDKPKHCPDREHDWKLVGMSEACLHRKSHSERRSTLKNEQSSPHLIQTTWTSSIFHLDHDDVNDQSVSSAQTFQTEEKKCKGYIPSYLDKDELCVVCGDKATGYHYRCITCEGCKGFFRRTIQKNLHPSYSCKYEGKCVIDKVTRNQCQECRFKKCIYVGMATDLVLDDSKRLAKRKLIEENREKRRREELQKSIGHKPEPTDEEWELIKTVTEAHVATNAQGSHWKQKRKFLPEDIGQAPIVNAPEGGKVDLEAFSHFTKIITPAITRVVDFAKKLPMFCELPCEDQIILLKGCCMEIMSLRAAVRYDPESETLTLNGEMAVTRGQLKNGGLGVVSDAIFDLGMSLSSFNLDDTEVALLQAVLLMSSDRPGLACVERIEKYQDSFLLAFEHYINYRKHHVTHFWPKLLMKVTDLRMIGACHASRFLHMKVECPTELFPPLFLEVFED
Chain of Peroxisome proliferator-activated receptor gamma (Homo sapiens) (P37231 whole entry, looked up): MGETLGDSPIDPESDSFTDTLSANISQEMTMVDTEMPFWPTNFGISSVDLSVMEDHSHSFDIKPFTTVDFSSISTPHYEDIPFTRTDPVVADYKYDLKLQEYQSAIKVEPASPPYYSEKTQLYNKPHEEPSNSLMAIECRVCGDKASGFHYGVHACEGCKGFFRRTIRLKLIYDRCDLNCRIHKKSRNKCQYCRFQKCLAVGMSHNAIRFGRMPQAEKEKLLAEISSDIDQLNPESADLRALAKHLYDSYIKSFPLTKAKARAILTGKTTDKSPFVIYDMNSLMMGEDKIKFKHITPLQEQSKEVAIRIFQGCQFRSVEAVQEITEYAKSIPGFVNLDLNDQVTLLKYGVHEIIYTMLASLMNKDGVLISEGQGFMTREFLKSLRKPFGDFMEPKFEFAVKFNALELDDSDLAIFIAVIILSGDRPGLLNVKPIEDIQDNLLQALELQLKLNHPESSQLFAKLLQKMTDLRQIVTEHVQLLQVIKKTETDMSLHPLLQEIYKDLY
Chain of Voltage-gated inwardly rectifying potassium channel KCNH2 (Homo sapiens) (Q12809 whole entry, looked up): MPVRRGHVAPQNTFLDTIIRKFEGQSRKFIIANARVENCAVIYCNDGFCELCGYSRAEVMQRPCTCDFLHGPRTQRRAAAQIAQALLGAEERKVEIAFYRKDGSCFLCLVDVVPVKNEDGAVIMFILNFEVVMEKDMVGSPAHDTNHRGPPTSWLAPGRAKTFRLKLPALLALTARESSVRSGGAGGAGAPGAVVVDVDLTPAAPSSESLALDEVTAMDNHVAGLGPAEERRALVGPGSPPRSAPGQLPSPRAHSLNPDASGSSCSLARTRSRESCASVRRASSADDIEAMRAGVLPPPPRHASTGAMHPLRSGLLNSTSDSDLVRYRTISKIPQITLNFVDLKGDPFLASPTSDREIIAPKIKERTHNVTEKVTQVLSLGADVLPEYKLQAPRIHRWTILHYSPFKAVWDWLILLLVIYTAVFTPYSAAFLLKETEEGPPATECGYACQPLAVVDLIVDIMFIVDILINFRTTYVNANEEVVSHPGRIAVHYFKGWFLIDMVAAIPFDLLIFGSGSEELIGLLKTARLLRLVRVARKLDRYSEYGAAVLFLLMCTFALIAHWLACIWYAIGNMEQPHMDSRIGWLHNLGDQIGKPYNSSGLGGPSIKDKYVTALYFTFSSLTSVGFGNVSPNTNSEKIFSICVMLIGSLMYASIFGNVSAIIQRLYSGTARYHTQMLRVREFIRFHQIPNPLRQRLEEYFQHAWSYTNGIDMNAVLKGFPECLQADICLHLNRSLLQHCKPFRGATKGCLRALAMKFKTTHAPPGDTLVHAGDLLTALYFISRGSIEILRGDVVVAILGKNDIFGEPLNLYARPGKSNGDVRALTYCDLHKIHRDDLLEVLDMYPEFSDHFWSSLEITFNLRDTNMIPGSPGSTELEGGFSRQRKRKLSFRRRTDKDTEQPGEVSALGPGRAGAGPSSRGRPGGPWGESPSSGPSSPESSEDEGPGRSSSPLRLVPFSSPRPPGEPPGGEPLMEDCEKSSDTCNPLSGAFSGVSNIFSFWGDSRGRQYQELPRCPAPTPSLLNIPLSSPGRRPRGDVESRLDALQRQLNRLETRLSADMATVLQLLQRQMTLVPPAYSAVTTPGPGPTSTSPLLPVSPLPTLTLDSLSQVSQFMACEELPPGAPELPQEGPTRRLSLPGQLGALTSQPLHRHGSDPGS

Cc1ccccc1O
12.8% and 44.7%: max response [14]
-16.4% and 2.5%: max response [19]
inactive: outcome [1] | outcome [2] | outcome [3] | outcome [4] | outcome [5] | outcome [6] | Potency [7] | outcome [8] | Potency [9] | Potency [10] | activation [11] 1.9% and -0.638% | Potency [12] | Potency [13] | outcome [15] | outcome [16] | outcome [17] | Potency [18] | outcome [20] | Potency [21] | max response [23] -5.98% and 4.44% | activity change % (negative = inhibition) [24] -12.9% and -0.275% | Potency [25]
-8.36% and -9.93%: max response [22]
